{"source": "PubChem BioAssay (EPA / NIEHS)", "note": "Inconclusive results are not listed. The source made the active and inactive calls. Rule for the calls, unless noted: active = hit-call score of the fitted dose curve at least 0.9, where 1 is the maximum; inactive = score below 0.9.", "data": [{"assay": "STM_H9_OrnCyssISnorm_ratio: Stemina devTOX quickPredict H9 human embryonic stem cell (hESC)-based Assay for Ornithine (ORN):Cystine (CYSS) Ratio (AID 2283714; active = hit-call score of the fitted dose curve at least 0.9, where 1 is the maximum)", "experimental": "STM_H9_secretome utilizes undifferentiated H9 cells to measure relative changes in two metabolites, ornithine (ORN) and cystine (CYSS) in the secretome, targeting a critical drop in the ORN/CYSS ratio as a biomarker for developmental toxicity.STM_H9_OrnCyssISnorm_ratio is one of 10 components calculated in the STM_H9_secretome assay. It is the ratio value of OrnISnorm_perc to CyssISnorm_perc.Data from the assay component STM_H9_OrnCyssISnorm_ratio was analyzed at the assay endpoint STM_H9_OrnCyssISnorm_ratio in the positive analysis fitting direction relative to DMSO as the negative control and baseline of activity. Using a type of binding reporter, gain or loss-of-signal activity can be used to understand relative metabolite change.\nH9 hESCs maintained in a pluripotent state were exposed to test compound for 72h with chemical replenishment with media replacement every 24h. Cell-conditioned media from the final 24-h treatment period was collected for analysis of the targeted biomarker, and cell viability of the corresponding cell layer was assessed. […] Each test plate included 1uM Methotrexate (MTX; Selleck Chemicals, Houston, Texas) as a positive reference, 5 nM MTX as a negative reference, 0.1% DMSO as the neutral (vehicle) control, and sample-level media blanks.H9 cell-conditioned media from the final 24-h treatment period was collected for analysis of the targeted biomarker and cell viability was measured from the corresponding cell layer. Cell viability was measured using the CellTiter-Fluor assay (Promega, Madison, Wisconsin) based on proteolytic cleavage of a substrate to fluorescent signal proportional to the number of living cells. The cell viability Relative Fluorescence Unit (RFU) was background corrected and normalized to mean RFU of the neutral control (0.1% DMSO). […] The extracted ion chromatogram (EIC) areas for ORN, CYSS, and their respective spike-in C13-standards were determined using the Agilent MassHunter Quantitative Analysis software, version B.05.00 or newer (Agilent Technologies), and data were normalized as described in Palmer et al. (2017).", "values": [{"smiles": "CS(=O)(=O)OCCCCOS(C)(=O)=O", "AC50": "31.2 µM (active)"}, {"smiles": "C=CC(C)(O)CCC=C(C)C", "note": "(stereo unspecified)", "outcome": "inactive"}, {"smiles": "O=C1c2ccccc2C(=O)c2c(O)ccc(O)c21", "AC50": "10 µM (active)"}]}, {"assay": "CEETOX_H295R_MTT_cell_viability: Viability Assessment in the CeeTox HT-H295R MTT Assay (AID 2283718);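 for AC50: curve fitted both ways so AC50 may mark viability loss or gain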", "summary_of_the_method": "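Human H295R adrenal cells, prestimulated 48 h with 10 uM forskolin, were exposed 48 h to chemicals in 0.1% DMSO. Viability was measured in the same wells by MTT (0.5 mg/ml, 4 h, 37 C), absorbance 570/650 nm, as percent of controls.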", "values": [{"smiles": "CCC(C)c1cc([N+](=O)[O-])cc([N+](=O)[O-])c1OC(=O)OC(C)C", "note": "(stereo unspecified)", "outcome": "inactive"}, {"smiles": "Nc1ccc(N)c2c1C(=O)c1ccccc1C2=O", "outcome": "inactive"}, {"smiles": "CC1(C)C(=O)N(Cl)C(=O)N1Br", "outcome": "inactive"}, {"smiles": "CC(C)Nc1nc(N)nc(Cl)n1", "outcome": "inactive"}, {"smiles": "CC(C)(C)CC(C)(C)c1ccc(OCCOCC[N+](C)(C)Cc2ccccc2)cc1", "outcome": "inactive"}, {"smiles": "OCc1cccc(Oc2ccccc2)c1", "outcome": "inactive"}, {"smiles": "CCOC(=O)[C@@H](C)Oc1ccc(Oc2nc3ccc(Cl)cc3o2)cc1", "outcome": "inactive"}, {"smiles": "Cc1cc(=O)oc2cc(N(C)C)ccc12", "outcome": "inactive"}, {"smiles": "COc1ccc(N=Nc2cc(C)c(N=Nc3ccc(S(=O)(=O)O)cc3)cc2OC)cc1", "outcome": "inactive"}, {"smiles": "COCCc1ccc(OCC(O)CNC(C)C)cc1", "note": "(stereo unspecified)", "outcome": "inactive"}, {"smiles": "COc1ccc(CCN2CCC(Nc3nc4ccccc4n3Cc3ccc(F)cc3)CC2)cc1", "outcome": "inactive"}, {"smiles": "CC(CN=Cc1ccccc1O)N=Cc1ccccc1O", "note": "(stereo unspecified)", "AC50": "2.57 µM (active)"}, {"smiles": "COc1ccc(OC)c(N=Nc2c(O)ccc3ccccc23)c1", "outcome": "inactive"}, {"smiles": "CC=Cc1ccc(OCC)c(O)c1", "outcome": "inactive"}, {"smiles": "CCc1cc(C(C)(C)C)c(O)c(C(C)(C)C)c1", "outcome": "inactive"}, {"smiles": "C=C[Si]1(C)O[Si](C)(C=C)O[Si](C)(C=C)O[Si](C)(C=C)O1", "note": "(stereo unspecified)", "outcome": "inactive"}, {"smiles": "BrCc1cccc(Oc2ccccc2)c1", "outcome": "inactive"}, {"smiles": "O=C(Nc1ccc2c(O)c(N=Nc3ccc(N=Nc4ccc(S(=O)(=O)O)cc4)cc3)c(S(=O)(=O)O)cc2c1)c1ccccc1", "outcome": "inactive"}]}]}
